Among all 16,000 compounds or so, about 5,100 (32%) were called active. Roughly 25% stayed inconclusive and do not appear here. The list shows a part of the results. A number with no mark means an inactive call. Calls follow the shape of the dose curve; as a rule, active = well fitted curve in the direction sought with a large enough effect; inconclusive = small, poorly fitted or top-dose-only effect, or effect the other way; inactive = no such curve, though single readings can be large or run the other way.

We go through 62 compounds from PubChem BioAssay AID1851 (National Center for Advancing Translational Sciences (NCATS), 2009).
% is scaled to controls: 0 for no effect and ±100 for the full control effect.

The target in the experiment is Cytochrome P450 3A4 (Homo sapiens) (UniProt P08684). Put plainly: Cytochrome panel assay with activity outcomes. To be noted: recombinant CYP, pro-luciferin dealkylation, luminescence, p450-cyp3a4; series mostly up to 57.1 µM.
Cytochrome P450 3A4 (Homo sapiens), sequence (P08684 whole entry, looked up): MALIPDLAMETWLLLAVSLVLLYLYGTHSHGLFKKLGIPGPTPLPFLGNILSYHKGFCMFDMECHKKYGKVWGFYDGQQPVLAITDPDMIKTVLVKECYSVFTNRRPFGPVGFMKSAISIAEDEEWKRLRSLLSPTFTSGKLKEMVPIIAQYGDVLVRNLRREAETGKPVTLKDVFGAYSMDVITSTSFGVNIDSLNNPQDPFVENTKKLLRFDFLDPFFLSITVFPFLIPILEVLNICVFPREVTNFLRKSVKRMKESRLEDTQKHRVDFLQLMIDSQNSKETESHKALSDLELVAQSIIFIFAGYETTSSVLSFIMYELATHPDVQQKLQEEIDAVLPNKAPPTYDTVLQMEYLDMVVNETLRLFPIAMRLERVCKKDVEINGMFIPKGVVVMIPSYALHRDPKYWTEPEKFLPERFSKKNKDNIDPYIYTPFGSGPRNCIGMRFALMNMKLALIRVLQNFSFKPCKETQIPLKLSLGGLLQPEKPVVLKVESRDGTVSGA
For orientation: AC50 means the concentration giving half of the maximal activity seen. In the case of `O=C1NC(=O)C(c2ccccc2[N+](=O)[O-])=C1Nc1ccc(O)c(Cl)c1`, the AC50 is 20 µM (active).
Consider `COc1cc(C(=O)Nc2cc(C(F)(F)F)ccc2Cl)cc(OC)c1OC`, for which the AC50 was 15.8 µM (active).
As to `NS(=O)(=O)c1cc2c(cc1Cl)=NC(CCC(=O)O)=NS=2(=O)O`, the activity, negative = inhibition was 15.3% [at 11.4 µM].
Take `Nc1nc(Br)c2ccccc2c1-c1ccc(F)cc1`: the AC50 was 14.1 µM (active).
Consider `CCCCCCc1c(C[C@H](N)C(=O)O)o[nH]c1=O`, for which the AC50 result is “inactive”.
Still for that read-out and setting: in the case of `COC(=O)Nc1nc2ccc(Sc3ccccc3)cc2[nH]1` it was “inactive”; in that of `N#Cc1ccccc1/C=N/Nc1nc(-c2ccccc2)c2cc(Cl)ccc2n1`, 6.31 µM (active).
`Nc1ccn([C@H]2O[C@@H](COP(=O)(O)O)[C@@H](O)[C@H]2O)c(=O)n1`: the activity, negative = inhibition was -4.22% [at 11.4 µM].
`Cc1cccc(C)c1NC(=O)CCN1C(=O)C2C3CCC(C3)C2C1=O` (configuration not stated): the activity, negative = inhibition was 0.821% [at 2.29 µM].
On the same count and under the same terms, in the case of `O=C1C(Cl)=C(Nc2ccc(S(=O)(=O)Nc3ccccn3)cc2)C(=O)c2ccccc21` it was -10.8% [at 11.4 µM].
`CCOc1ccc(OCC)c(NC(=O)C2CCCN(S(=O)(=O)c3cccs3)C2)c1` (configuration not stated): the AC50 is 5.62 µM (active).
Turning to `CNC(=O)c1ccc(-c2sc3nc(N4CCOCC4)c4c(c3c2N)CC(C)(C)OC4)o1`, the AC50 was 2.82 µM (active).
Consider `CSc1nc(-c2ccc(C)cc2)nc(C(Cl)Cl)n1`, for which the AC50 result is “inactive”.
Consider `O=C(Nc1ccccc1N1CCOCC1)c1ccc([N+](=O)[O-])cc1`, for which the AC50 result was “inactive”.
Turning to `COCCNc1ncnc2ccc(-c3ccccc3C(F)(F)F)cc12`, the AC50 was 15.8 µM (active).
`O=C(O)C(Cl)(c1ccccc1)c1ccccc1`: the activity, negative = inhibition is -5.68% [at 11.4 µM].
On to `CCN1CCN(Cc2ccc(NC(=O)Nc3cccs3)cc2)CC1`, for which the AC50 entry was “inactive”.
For `O=C(Nc1ccccc1)OCc1cc(-c2ccc(Cl)cc2)on1`, the activity, negative = inhibition was 3.33% [at 2.29 µM].
For the compound `Cc1cc(N2CCN(C)CC2)nc2ccc(NC(=O)CCC(=O)NCc3ccco3)cc12`, the AC50 was 15.8 µM (active).
Take `O=C(O)CCCSc1nc2ccccc2s1`: the activity, negative = inhibition is -9.94% [at 11.4 µM].
For the compound `COc1ccc(O[C@H]2C=C[C@@H](c3ccccc3)O[C@@H]2CO/N=C(\C)CCN2CCc3nc(-c4ccccc4)c(-c4ccccc4)cc3C2)cc1`, the activity, negative = inhibition was -57.3% [at 11.4 µM].
The same measure, in the same setting: in the case of `O=C(CSc1nnc(-c2ccncc2)n1Cc1ccccc1)Nc1nccs1` it was -23.1% [at 2.29 µM].
Regarding `O=C(c1cnccn1)N1CCC2(CCCN(C(c3ccccc3)c3ccccc3)C2)CC1`, the AC50 was 1.58 µM (active).
On the same count and under the same terms, the same measure for `CCCCc1n[nH]c2c1/C(=N/O)CC(c1ccccc1)C2` (configuration not stated): 12.6 µM (active); for `Cc1ccccc1-c1nc(Nc2ccncc2)c2ccccc2n1`: 6.31 µM (active).
The same measure, in the same setting: in the case of `O=C(COc1ccc(Cl)cc1)N(Cc1ccccc1)c1ccccn1` it was 22.4 µM (active).
The same measure, in the same setting: in the case of `Cc1nc2cnc(N(C)C)nc2n(C2CC2)c1=O` it was “inactive”.
On to `CCN1CCN(C(=O)CCc2nc3ccccc3c(=O)[nH]2)CC1`, for which the AC50 result is “inactive”.
Still for that read-out and setting: the same measure for `CCn1c2ccccc2c2cc(/C=N/n3cn[nH]c3=S)ccc21`: 7.08 µM (active).
Still for that read-out and setting: the same measure for `Cc1ccc(/C=N/NC(=O)Cn2nccc2C)o1`: “inactive”; for `CN(C)[C@H]1C(=O)C(C(=O)NCN2CCCC2)=C(O)[C@]2(O)C(=O)C3=C(O)c4c(O)cccc4[C@@](C)(O)[C@H]3C[C@@H]12`: “inactive”; for `Cc1cccc(OCC(=O)N2CCC(N3CCCCCC3)CC2)c1`: “inactive”.
`CC(=O)N1CCC2(CCCN(Cc3ccccc3)C2)CC1`: the AC50 entry is “inactive”.
As to `CN(C)C(=O)c1ccc(-c2cncnc2NCc2ccccc2)cc1`, the AC50 was 2.51 µM (active).
For `Cn1c(=S)c2[nH]c(SCc3cccnc3)nc2n(C)c1=O`, the AC50 is 3.16 µM (active).
Turning to `COc1ccccc1CCn1c(=O)c(-c2cn(C)c3ccccc23)nc2cncnc21`, the AC50 is 2.51 µM (active).
The same measure, in the same setting: in the case of `O=[N+]([O-])c1ccc(N2CCCCC2)c(Cl)c1N1CCCCC1` it was “inactive”; in that of `O=C(c1cnccn1)N1CCC2(CCN(Cc3nccs3)CC2)CC1`, “inactive”.
Turning to `Cc1ccc(NC(=O)c2nnn(-c3cc(C)cc(C)c3)c2N)cc1`, the activity, negative = inhibition was 5.32% [at 2.29 µM].
For the compound `COc1ccc(-c2cc(-c3c(O)c(OC)c4occc4c3OC)[nH]n2)cc1OC`, the AC50 was 7.94 µM (active).
On the same count and under the same terms, the same measure for `NCCC(=O)NCCc1cnc[nH]1`: “inactive”.
Still for that read-out and setting: in the case of `COc1cc2c(cc1OC)C(C(=O)N1CCN(c3ccccn3)CC1)C(c1cccs1)N(C)C2=O` (configuration not stated) it was 4.47 µM (active); in that of `Cc1ccc2[nH]c3c(c2c1)CN(C(=O)CN1c2ccc(F)cc2CCC1C)CC3` (configuration not stated), 8.91 µM (active); in that of `CCOc1ccc(C2=[N+]([O-])C(C)(C)N(O)C2(C)C)cc1`, “inactive”.
As for `CN(CCCNC(=O)C1CCC(=O)N1Cc1ccccc1Cl)c1ccccc1` (configuration not stated), the AC50 was 7.08 µM (active).
The same measure, in the same setting: the same measure for `COCCn1c(=O)cnc2cnc(Nc3cccc(OC)c3)nc21`: 15.8 µM (active).
For the compound `CCOC(=O)CC(NC(=O)c1ccco1)c1ccc(OC)cc1` (configuration not stated), the AC50 entry is “inactive”.
Take `O=C(N/C(=C\c1cccnc1)C(=O)N1CCOCC1)c1cccc(Br)c1`: the AC50 was 1 µM (active).
Consider `CCCOc1ccc(N2C(=O)CC(S/C(N)=N/N=C(\C)c3cccs3)C2=O)cc1` (configuration not stated), for which the activity, negative = inhibition is 7.2% [at 2.29 µM].
Take `CN1CCN(c2ncc3nc(-c4ccccc4)c(=O)n(Cc4cccs4)c3n2)CC1`: the AC50 entry was “inactive”.
Same read-out and setting: the same measure for `Cc1onc(-c2c(F)cccc2Cl)c1C(=O)N[C@H]1C(=O)N2[C@H]1SC(C)(C)[C@H]2C(=O)O`: “inactive”.
Still for that read-out and setting: the same measure for `CC(C)CCNC1=NCCCCC1`: “inactive”; for `Cc1[nH]n2c(=O)c(C#N)c(-c3ccccc3)nc2c1-c1ccccc1`: “inactive”.
Same read-out and setting: the same measure for `Cc1ccc(-c2ccc(/C=N/NC(=S)Nc3ccccc3)o2)cc1[N+](=O)[O-]`: 7.08 µM (active); for `COc1ccc(CCn2c(C)cc(C(=O)CSc3nc(N)cc(=O)[nH]3)c2C)cc1`: 2.51 µM (active).
Consider `COCCn1nc2cc(C(=O)NCC34CC5CC(CC(C5)C3)C4)ccc2c1OC`, for which the activity, negative = inhibition was -1.55% [at 2.29 µM].
Regarding `NC(=NCc1ccccc1)NC(=O)c1nc(Cl)c(N)nc1N`, the AC50 entry was “inactive”.
For the compound `COCC(=O)N1CCC2(CC1)CCN(c1cccc(-c3ccccc3)c1)CC2`, the AC50 entry was “inactive”.
As to `Cc1ccccc1-n1cnc2cc(NCc3cccs3)ccc21`, the AC50 is 5.01 µM (active).
The same measure, in the same setting: in the case of `CCCCOc1ccc(C(=O)N/C(=C\c2cccc([N+](=O)[O-])c2)C(=O)OCCC)cc1` it was 1 µM (active).
The same measure, in the same setting: the same measure for `c1nc(NCCN2CCOCC2)c2cc(-c3ccc4c(c3)OCO4)ccc2n1`: 5.01 µM (active).
Take `O=c1[nH]c2cc3c(cc2cc1CN(CCCO)Cc1nnnn1Cc1ccc(F)cc1)OCO3`: the concentration at half-maximal activity (AC50) is 3.16 µM (active).
